# Measured values reported in paper PMC4336329 (PLoS ONE, 2015).
# Screen size: about 310,000 compounds; about 14,000 (4.5%) showed an effect of 50% or more. The effect is printed as a negative number. The sample holds strong results, similar compounds and a random draw of the others, so the mix is not that of the screen.
# Target: human ether-à-go-go-related gene (hERG) potassium channel (human, UniProt Q12809)
# Assay: primary screen, population patch clamp on CHO cells stably expressing hERG; higher = less effect of the substance
# 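Also: peak tail current of the secondary pulse compared with the same well before compound.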
# Sequence of human ether-à-go-go-related gene (hERG) potassium channel (Q12809 whole entry, looked up): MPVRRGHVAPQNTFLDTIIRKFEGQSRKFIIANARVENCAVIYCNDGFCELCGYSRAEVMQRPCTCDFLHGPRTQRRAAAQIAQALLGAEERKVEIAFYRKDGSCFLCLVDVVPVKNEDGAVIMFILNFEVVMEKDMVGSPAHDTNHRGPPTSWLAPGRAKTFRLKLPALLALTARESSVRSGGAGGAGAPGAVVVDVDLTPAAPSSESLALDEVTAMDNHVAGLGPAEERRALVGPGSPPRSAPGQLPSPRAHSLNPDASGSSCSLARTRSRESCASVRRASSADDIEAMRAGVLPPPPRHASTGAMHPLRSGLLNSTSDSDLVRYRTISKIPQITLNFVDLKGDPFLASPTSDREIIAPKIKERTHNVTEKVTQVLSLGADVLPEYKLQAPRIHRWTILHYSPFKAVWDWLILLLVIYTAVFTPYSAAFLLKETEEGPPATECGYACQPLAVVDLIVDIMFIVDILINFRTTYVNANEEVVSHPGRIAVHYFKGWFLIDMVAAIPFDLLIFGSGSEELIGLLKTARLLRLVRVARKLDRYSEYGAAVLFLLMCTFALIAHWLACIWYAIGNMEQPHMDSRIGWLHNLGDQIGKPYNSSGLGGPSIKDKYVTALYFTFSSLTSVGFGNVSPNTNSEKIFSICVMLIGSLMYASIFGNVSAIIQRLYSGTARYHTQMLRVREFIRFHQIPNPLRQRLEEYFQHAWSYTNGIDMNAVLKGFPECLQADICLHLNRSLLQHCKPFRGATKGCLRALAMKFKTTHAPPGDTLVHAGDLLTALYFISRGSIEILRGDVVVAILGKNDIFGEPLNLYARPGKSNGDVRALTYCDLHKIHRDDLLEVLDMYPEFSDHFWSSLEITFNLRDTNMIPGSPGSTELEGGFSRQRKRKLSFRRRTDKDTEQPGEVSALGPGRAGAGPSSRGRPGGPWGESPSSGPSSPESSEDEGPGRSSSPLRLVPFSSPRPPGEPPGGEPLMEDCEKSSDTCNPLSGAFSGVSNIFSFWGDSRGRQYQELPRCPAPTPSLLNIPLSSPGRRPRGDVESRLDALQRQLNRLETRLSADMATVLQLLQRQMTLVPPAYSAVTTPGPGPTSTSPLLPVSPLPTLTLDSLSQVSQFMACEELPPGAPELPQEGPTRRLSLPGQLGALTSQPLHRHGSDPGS
row,Structure (SMILES),"hERG current change (%, negative = inhibition) at 10uM"
1,CCCOc1ccccc1N/C(=N/c1nc(C)cc(C)n1)NC(=O)Nc1ccc(Cl)cc1,-1.32%
2,COc1cccc(N2CCN(C(=O)c3ccc(CS(=O)c4ccccc4Cl)o3)CC2)c1 (centres unmarked),-30.8%
3,C#Cc1cccc(-n2nnc(C(C)=O)c2C)c1,15.5%
4,COc1cc2[nH]c(=O)n(CCC(=O)NCCCN3CCN(c4ccccc4F)CC3)c(=O)c2cc1OC,-35.4%
5,CCOc1cc(CN2CCCC(N3CCN(c4ccc(F)cc4)CC3)C2)ccc1OC (centres unmarked),-62.7%
6,CN(CCOc1ccc(Cl)cc1)C(=O)Cc1ccc(S(=O)(=O)N2CCOCC2)s1,-73.1%
7,COc1ccc(NC(=S)N(CCO)Cc2ccccc2)cc1,2.34%
8,Br.C=CCn1c(C)csc1=Nc1ccc(C(=O)O)cc1,13.5%
9,Cc1cccc(NC(=S)NCCc2ccc(S(N)(=O)=O)cc2)c1C,11.4%
10,CCOc1ccccc1N1CC(C(=O)N2CCc3ccccc3C2)CC1=O (centres unmarked),-19.4%
11,COc1ccc(CNC(=O)C2CCCN(c3nccc(C)n3)C2)cc1 (centres unmarked),-0.849%
12,CC1CCN(CC(CS(=O)(=O)c2ccc([N+](=O)[O-])cc2)N2CCC(C)CC2)CC1 (centres unmarked),-62.1%
13,CCOc1ccccc1OCCC(=O)OCC(=O)Nc1c(C)nn(-c2ccccc2)c1C,1.41%
14,O=C1C2C3C=CC(C4CC34)C2C(=O)N1/N=C/c1ccc(-c2ccc(Cl)cc2[N+](=O)[O-])o1 (centres unmarked),-13.5%
15,CN(CC(CC(=O)Nc1nncs1)c1ccccc1)S(=O)(=O)c1ccccc1 (centres unmarked),-14.2%
16,O=C(NCC1CCCN1S(=O)(=O)c1cccs1)c1ccccc1 (centres unmarked),16.5%
17,COc1ccc(CN2CCC(C(=O)N3CCN(c4ccccc4F)CC3)CC2)cc1OC,-37%
18,Cc1c(C(=O)N2CCN(c3ccccc3)CC2)sc2ncnc(N3CCN(c4ccccn4)CC3)c12,-35.1%
19,O=C(Nc1ccccc1)c1cccc(S(=O)(=O)N2CCCCC2)c1,0.607%
20,Cc1ccc(S(=O)(=O)N(Cc2ccc(Cl)cc2)c2ccccc2C(=O)NCc2cccnc2)cc1,-52%
21,CCCCC(=O)Nc1ccc2c(c1)nc(CCN1CCN(c3ccccn3)CC1)n2C,-56.5%
22,C=CCNc1nnc(Cc2ccc(C(C)C)cc2)c(=O)[nH]1,-0.924%
23,CN1CCN(Cc2cc(=O)oc3ccc(Cl)cc23)CC1,-16.7%
24,COc1ccc(NC(=O)CSc2nnc(-c3ccccn3)n2N)cc1Cl,-2.27%

row,Structure (SMILES),"hERG current change (%, negative = inhibition) at 10uM"
1,NC1=C([N+](=O)[O-])C(c2ccc3c(c2)OCO3)c2c(c3ccccc3oc2=O)O1 (centres unmarked),-21.3%
2,COc1ccc(N(C(=O)CNC(=O)c2cccs2)C(C(=O)NCC2CCCO2)c2ccccc2)cc1OC (centres unmarked),4.94%
3,Nc1cc(-c2ccccc2)nn1Cc1ccc(Cl)cc1,-19%
4,O=C(COC(=O)C1C2CC3OC(=O)C1C3C2)Nc1ccc(F)cc1 (centres unmarked),13.2%
5,COc1cccc(N2CCN(C(=O)CC(C)(C)CC3=NS(=O)(=O)c4ccccc4N3)CC2)c1,-6.09%
6,O=C(Nc1ccc2c(c1)OCO2)C1CCN(S(=O)(=O)c2ccc3c(c2)OCCO3)CC1,7.45%
7,COc1ccc(NC(=O)COC(=O)CC2CCCC2)cc1Cl,-1.21%
8,Cc1c(C(=O)NC2CCN(Cc3ccccc3)C2)oc2ccc(Br)cc12 (centres unmarked),-61.8%
9,CCn1c(SCC(=O)NCCc2ccc(Cl)cc2)nnc1-c1cccs1,-75.8%
10,O=C(C1CCN(C2CCN(Cc3cccc4c3OCO4)CC2)CC1)N1CCOCC1,-34.7%
11,Cc1cc(S(=O)(=O)n2cnc3cc([N+](=O)[O-])ccc32)ccc1Cl,-2.69%
12,O=C(CSc1nc2ccccc2o1)NC(=O)NCc1ccccc1,8.99%
13,O=C(NCc1ccccc1F)C1CCN(S(=O)(=O)c2ccccc2)CC1,-12.1%
14,Cc1ccc(F)c(NC(=O)C2CCCCC2C(=O)O)c1 (centres unmarked),8.23%
15,Cc1ccc(CNC(=O)c2ccccc2-n2cnnn2)cc1,9.73%
16,Cl.O=C(COc1ccc(Br)cc1CNCCc1ccccc1)NCc1ccccc1,-61.1%
17,O=C(N/C=N/O)C(c1ccccc1)c1ncc(C(F)(F)F)cc1Cl (centres unmarked),3.35%
18,O=C(NCC1OCCCN1S(=O)(=O)c1ccc(F)cc1)C(=O)NC1CCCC1 (centres unmarked),-15.8%
19,CC12CCC(C(N)=O)(c3nc4ccccc4nc31)C2(C)C (centres unmarked),-4.08%
20,Cc1cc(NC(=O)CCC(=O)N(Cc2ccco2)C(C(=O)NC2CCCCC2)c2cccs2)no1 (centres unmarked),-20.9%
21,COc1ccc(N2CCN(C(=O)Cn3cnc4sc(C)c(S(=O)(=O)N5CCOCC5)c4c3=O)CC2)cc1,-20.7%
22,COc1ccc(C(=O)CSc2nnc(-c3cccnc3)n2Cc2ccco2)cc1,-42.9%
23,O=C(CCCOc1ccc(Cl)cc1Cl)NCCCn1ccnc1,-62.5%
